Screening data from PubChem BioAssay.
GPR32 ag – GPR32 (DRV1) agonism, beta-arrestin recruitment. CHO-K1 GPR32 beta-arrestin PathHunter luminescence, 90 min; zero percent set by DMSO-only wells. 48,000 tested, 2.5% active. activation, % at 76.9 µM;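 active = activation of at least 60% and not above a set upper limit, about 1 call in 100 departs from these limits; inconclusive = activation of 40% to 60%, or above that upper limit; inactive = activation under 40%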
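Engineered CHO-K1 line co-expressing GPR32-ProLink and EA-beta-arrestin. Compound treatment lasted 90 min at 37 °C. Luminescence was recorded after 1 h with substrate at ambient temperature, relative to DMSO basal wells.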
PTAP-TSG101 blk – inhibitors of HIV-1 PTAP binding to human TSG101, validation | Fluorescence polarization, FITC-PTAP peptide/Tsg101, 20 min | Potency, µM (titrated, usually from 115 µM), usual class: inhibitors | 44,000 tested, under 10 active | AID 1347069
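Fluorescence polarization binding of Tsg101 binding domain (10 uM final) to FITC-labeled PTAP-motif peptide (50 nM final) in HEPES pH 7.5/NaCl/Tween 20/EDTA/TCEP buffer; 20 min at r.t. Actives by curve class, <25 µM, efficacy <60% inhibition.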
GALK inh – GALK (human) enzyme inhibition; P51570; recombinant GALK, Kinase-Glo ATP luminescence, 1 h; Potency, µM (titrated, usually from 57.5 µM), usual class: inhibitors; 44,000 tested, under 10 active; AID 1347072
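Human GALK (5 nM) was incubated with 35 uM ATP and 100 uM galactose in 20 mM HEPES pH 8.0 with MgCl2, NaCl, DTT and BSA for 1 h at room temperature. Remaining ATP was measured by Kinase-Glo Plus luminescence.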
NTMT1 inh – blocks human N-terminal methyltransferase 1 activity | Q9BV86 | NTMT1 MTase-Glo SAH luminescence, purified enzyme | Potency, µM (top dose mostly 114 µM), hits mostly inhibitors | 59,000 tested, 2.5% active | AID 1645870; also: nearly all actives have a fitted effect of over 65% in size
Target sequence (Q9BV86 whole entry, looked up): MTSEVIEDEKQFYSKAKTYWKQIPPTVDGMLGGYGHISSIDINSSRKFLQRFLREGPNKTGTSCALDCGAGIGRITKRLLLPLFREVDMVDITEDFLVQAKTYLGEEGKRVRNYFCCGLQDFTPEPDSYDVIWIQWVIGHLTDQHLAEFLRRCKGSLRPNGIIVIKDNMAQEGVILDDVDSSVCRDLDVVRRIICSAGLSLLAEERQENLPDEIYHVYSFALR
FH mod – Identification of activators of human fumarate hydratase by quantitative high-throughput screening. 54,000 tested, 0.22% active. Fumarate hydratase, mitochondrial (Homo sapiens), P07954. FH coupled MDH/diaphorase resazurin fluorescence, 15 min. Potency, µM (top dose mostly 79.9 µM), most hits filed as inhibitors; also: the screen sought activators but most active calls are inhibition curves; nearly all actives have a fitted effect of over 45% in size
B2AR arrestin ag – ADRB2 beta-arrestin recruitment; HTLA Tango cells, beta-arrestin recruitment, luciferase luminescence, 18 h; AID 1347077; 44,000 tested, under 10 active; P07550; Potency, µM (highest dose often 46.1 µM), actives largely listed as activators
Target sequence (P07550 whole entry, looked up): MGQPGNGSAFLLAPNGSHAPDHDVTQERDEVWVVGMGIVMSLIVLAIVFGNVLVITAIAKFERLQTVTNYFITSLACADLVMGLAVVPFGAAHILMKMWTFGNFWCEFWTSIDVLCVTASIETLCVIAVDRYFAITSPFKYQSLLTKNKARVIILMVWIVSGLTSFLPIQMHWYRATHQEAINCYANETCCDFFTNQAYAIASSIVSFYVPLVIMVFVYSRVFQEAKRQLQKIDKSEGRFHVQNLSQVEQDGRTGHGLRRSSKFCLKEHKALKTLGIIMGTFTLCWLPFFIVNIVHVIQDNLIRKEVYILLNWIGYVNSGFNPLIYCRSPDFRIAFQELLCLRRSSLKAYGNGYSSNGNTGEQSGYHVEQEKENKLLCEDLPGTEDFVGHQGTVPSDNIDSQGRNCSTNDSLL
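Tango cells (recombinant beta2-AR, beta-arrestin, tTA-driven luciferase), 1500/well in DMEM 1% FBS, treated 18 h at 37 °C with compounds up to 46 µM; luciferin mix added, luminescence read after 15 min; %activity curves fitted and curve-classed.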
Hits are given with their value; n = inactive; u = inconclusive; x = no result given; ! = not confirmed by another sample. Rows were chosen to be rich in hits. Some 3.7% of all compounds tested hit in one or more screens of this group. Unless noted, calls follow the shape of the dose curve; as a rule, active = well fitted curve in the direction sought with a large enough effect; inconclusive = small, poorly fitted or top-dose-only effect, or another doubt; inactive = no such curve, though single readings can be large; an effect the other way counts as inactive or inconclusive.

SMILES	GPR32 ag	PTAP-TSG101 blk	GALK inh	NTMT1 inh	FH mod	B2AR arrestin ag
O=S(=O)(O)c1cc(I)c(O)c2ncccc12	105	x	x	u	n	x
Cc1nc2sc(C(N)=O)c(N)c2c(-c2ccc(Br)cc2)c1C(=O)Nc1ccc(Cl)cc1	88	n	n	n	n	n
Cc1ccc(-n2ncc3c(NCC(C)C)ncnc32)c(C)c1	62	n	n	n	n	n
C/C=C(\C)C(=O)OCC1OC(OC2OC(CO)C(O)C(O)C2O)C(O)C(O)C1O (centres undefined)	x	x	x	n	n	x
Cc1csc(CNc2ncnc3ccc(-c4ccc5c(ccn5C)c4)cc23)c1	x	x	x	n	x	x
COc1ccc(OC)c(CNS(=O)(=O)c2ccc3[nH]c4c(c3c2)CCCCC4)c1	96	n	n	u	u	n
Cn1nnnc1Sc1ncnc2scc(-c3ccc4c(c3)OCO4)c12	x	x	x	89µM	x	x
CN(C)c1ccc2nc3ccc(=[N+](C)C)cc-3sc2c1	n	x	x	31.6µM	u	x
COc1ccc(CCNC(=O)CCc2c(C)nc3cc(-c4cccc(F)c4)nn3c2C)cc1OC	n	n	n	89.1µM	n	n
C[C@@H]1CC[C@]2(C(=O)O)CC[C@]3(C)C(=CCC4[C@]5(C)C(CC[C@]43C)C(C)(C)[C@@H](O)[C@H](O)[C@@H]5O)C2[C@]1(C)O (some centres undefined)	x	x	x	n	n	x
O=c1c(O)c(-c2ccc(O)cc2O)oc2cc(O)cc(O)c12	n	x	x	44.7µM!	n	x
CC=CCC(C)C(O)C1C(=O)NC(CC)C(=O)N(C)CC(=O)N(C)C(CC(C)C)C(=O)NC(C(C)C)C(=O)N(C)C(CC(C)C)C(=O)NC(C)C(=O)NC(C)C(=O)N(C)C(CC(C)C)C(=O)N(C)C(CC(C)C)C(=O)N(C)C(C(C)C)C(=O)N1C (centres undefined)	x	x	x	n	n	x
CS(=O)(=O)N(CC(=O)Nc1ccc(Br)cc1)c1ccccc1Br	60.8	n	n	n	n	n
O=C(Nc1ccc(F)c(Cl)c1)C1CCCN(c2cnccn2)C1 (centres undefined)	n	n	n	n	n	n
c1ccc2c(-c3cnn4cc(-c5ccc(N6CCNCC6)cc5)cnc34)ccnc2c1	x	x	x	56µM!	n	x
C=CC(=O)Nc1cc(Nc2ncc(Cl)c(-c3c[nH]c4ccccc34)n2)c(OC)cc1N(C)CCN(C)C	x	x	x	20µM	n	x
Nc1ccc2c(c1)CN1C(=O)c3ccccc3C1=N2	n	x	x	13µM	n	x
CCOc1ccccc1NC(=O)c1c(NC(=O)COc2ccccc2)sc2c1CCCC2	105	n	n	n	n	n
Cc1nc(-c2ccc(S(=O)(=O)Nc3cc(Cl)ccc3C)cc2)co1	82	n	n	n	n	n
CCOc1ccccc1NC(=O)c1c(NCc2ccc(C)o2)sc2c1CCCCC2	n	n	n	25µM	n	n
CCN1CCN(Cc2ccc(-c3cc4c(NC(C)c5ccccc5)ncnc4[nH]3)cc2)CC1 (centres undefined)	x	x	x	14.1µM	n	x
Cc1cnc(-c2ccccc2OC(C)C)nc1NCc1ccc(-n2ccnn2)cc1	x	x	x	n	x	x
O=C(NCCc1csc2nc(-c3cccc(F)c3)nn12)c1ccc(Br)o1	97.1	n	n	n	n	n
Nc1nc(Nc2ccccc2)nc2c1ncn2[C@@H]1O[C@H](CO)C(O)[C@H]1O (some centres undefined)	x	x	x	x	n	x
Cc1noc(C)c1-c1ccc2ncnc(NCc3ccccc3F)c2c1	x	x	x	n	x	x
SMILES	GPR32 ag	PTAP-TSG101 blk	GALK inh	NTMT1 inh	FH mod	B2AR arrestin ag
Cc1cc(C)cc(NC(=O)N2CCN3CCCCC3C2)c1 (centres undefined)	n	n	n	n	n	n
Cc1sc(NC(=O)Cc2ccc3c(c2)OCO3)nc1-c1ccc2c(c1)CCN2C(=O)c1ccccc1	x	x	x	n	x	x
NC(=O)c1ccccc1Nc1ccnc(Nc2cccc(O)c2)n1	x	x	x	u	n	x
CC[C@H]1OC(=O)[C@](C)(F)C(=O)[C@H](C)[C@@H](O[C@@H]2O[C@H](C)C[C@H](N(C)C)[C@H]2O)[C@](C)(OC)C[C@@H](C)C(=O)[C@@H](C)[C@H]2N(CCCCn3cc(-c4cccc(N)c4)nn3)C(=O)O[C@]12C	x	x	x	n	n	x
Cc1cc(N[S+](=O)([O-])c2ccc(NC(=O)Cc3ccc(Cl)c([N+](=O)[O-])c3)cc2)no1	x	x	x	n	x	x
CCCN(CCC)CC(O)Cn1cc(/C=C/C(=O)c2ccc(C)cc2)c2ccccc21 (centres undefined)	n	n	n	n	n	n
CN1C[C@@H]2c3ccccc3Oc3ccc(Cl)cc3[C@H]2C1	x	x	x	n	x	x
CCOc1ccc(-n2nc3ccc(NC(=O)c4ccc(-c5cccc(Cl)c5)o4)cc3n2)cc1	n	n	n	79µM	n	n
COc1cc(OC)c(C2Nc3ccccc3-c3nnc(SCc4ccccc4)nc3O2)cc1OC (centres undefined)	64.1	n	u	n	n	n
COc1cc(-n2c(=O)c3ccccc3n(Cc3cccc(Cl)c3)c2=O)cc(OC)c1OC	n	n	n	89µM	n	n
O=C(O)c1c(-c2ccccc2)no[n+]1[O-]	x	x	x	n	x	x
COc1ccc(NS(=O)(=O)c2ccc3nc(-c4ccccc4)[nH]c3c2)cc1	116	n	n	n	n	n
Cc1ccc(CNS(=O)(=O)c2ccc3[nH]c4c(c3c2)CCCC4)cc1	71.9	n	n	n	u	n
CN(C)CCCNc1cc(N2CCN(C3CCCCC3)CC2)c2noc3c2c1C(=O)c1ccccc1-3	n	n	n	11.2µM	n	n
Cc1nc(-c2ccc(S(=O)(=O)N3CCN(c4cc(Cl)ccc4C)CC3)cc2)co1	n	n	n	n	n	n
COc1ccc(NS(=O)(=O)c2ccc3[nH]c4c(c3c2)CCCC4)cc1Cl	90	n	n	n	u	n
Cc1ccc(-c2noc(-c3ccccc3NC(=O)C3CC(=O)N(c4cccc(C)c4)C3)n2)cc1 (centres undefined)	n	n	n	n	n	n
O=C(NCCCNC(=O)c1ccc[nH]c1=O)c1cc(-c2ccccc2)on1	x	x	x	n	n	x
CCOc1ccccc1NC(=O)Cn1ccn(Cc2ccc(C)cc2)c(=O)c1=O	n	n	n	89µM	n	n
Cc1cc2nc3ccc(=[N+](C)C)cc-3sc2cc1N	n	x	x	22.4µM	u	x
O=C(NCCc1ccccc1)c1ccc(CSc2nc3cccnc3n2Cc2ccccc2F)cc1	n	n	n	n	u	n
Cc1ccc([N+](=O)[O-])cc1S(=O)(=O)N(C)/N=C/c1cnc2ccc(Br)cn12	x	x	x	n	n	x
Cc1ccc(C(N)=O)cc1Nc1nccc(-c2cn(C(C)C)c3cnccc23)n1	x	x	x	11µM	n	x
Cc1ccc(N=C2NC(=O)CC(C(=O)Nc3cc(C(F)(F)F)ccc3Cl)S2)cc1 (centres undefined)	80	n	n	n	n	n
C=C1C(=O)O[C@@H]2C[C@H](C)C3=CC(=O)[C@H](O)[C@@]3(C)C[C@H]12	x	x	x	n	n	x
CCCCCC1CCC(C(=O)Nc2ccc(S(=O)(=O)Nc3nccs3)cc2)CC1 (centres undefined)	x	x	x	n	x	x
CCOc1ccc(NS(=O)(=O)c2ccc3[nH]c4c(c3c2)CCCCC4)cc1	66	n	n	n	u	n
Cc1ccc(C(=O)Nc2cc3cc(Cl)ccc3oc2=O)cc1	62	n	n	n	n	n
